# Screening data from PubChem.
# PfHsp90 yeast 2: growth inhibition of PfHsp90-expressing yeast, primary screen, antimalarial PfHsp90 inhibitor project, S. cerevisiae, BacTiter-Glo luminescence, single point, set 2 | BacTiter-Glo ATP, 48 h; yeast lacking PDR1 and PDR3 efflux regulators | inhibition, % at 9.4 µM | hit rate 0.32% among 310,000;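 active = every replicate shows inhibition above about 80%, whatever the replicate mean, limit read from the data; inconclusive = mean inhibition reaches the set limit but some replicate falls short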;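 also: 0% = DMSO neutral controls and 100% = 20 µM radicicol positive controls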
# TIM10 inh: growth inhibitors of isogenic TIM10 control yeast, primary screen, counter-screen for tim10-1 yeast inhibitor project, luminescence, uHTS; S. cerevisiae TIM10 strain growth, BacTiter-Glo luminescence, 24 h; AID 463195, 2010; hit rate 1.4% among 330,000; inhibition, % at 10 µM;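 active = inhibition of 40% or more at the single tested concentration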;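 also: wild-type TIM10 isogenic control strain grown at permissive 25 °C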
# tim10-1 inh: growth inhibitors of tim10-1 mutant yeast, primary screen, luminescence, uHTS; S. cerevisiae tim10-1 ts strain growth, BacTiter-Glo, 24 h; inhibition, % at 20 µM; hit rate 2.2% among 330,000;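 active = inhibition of at least 40%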;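 also: mutant grown at 25 °C; 0% = DMSO wells with yeast and 100% = wells holding no yeast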
# EBI2 block: EBI2 receptor antagonists, beta-arrestin recruitment, primary screen, cell-based, luminescence, 7a,25-OHC stimulation, uHTS. G-protein coupled receptor 183 (Homo sapiens), P32249. AID 651636, 2012. hit rate 0.81% among 360,000. inhibition, % at 5 µM. 7a,25-OHC stimulated; in the data active = inhibition above about 38%;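 also: enzyme fragment complementation signal reports receptor beta-arrestin coupling in cells; 0% = agonist plus DMSO wells and 100% = wells without agonist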
# Target sequence (P32249 whole entry, looked up, the tested form may be a part): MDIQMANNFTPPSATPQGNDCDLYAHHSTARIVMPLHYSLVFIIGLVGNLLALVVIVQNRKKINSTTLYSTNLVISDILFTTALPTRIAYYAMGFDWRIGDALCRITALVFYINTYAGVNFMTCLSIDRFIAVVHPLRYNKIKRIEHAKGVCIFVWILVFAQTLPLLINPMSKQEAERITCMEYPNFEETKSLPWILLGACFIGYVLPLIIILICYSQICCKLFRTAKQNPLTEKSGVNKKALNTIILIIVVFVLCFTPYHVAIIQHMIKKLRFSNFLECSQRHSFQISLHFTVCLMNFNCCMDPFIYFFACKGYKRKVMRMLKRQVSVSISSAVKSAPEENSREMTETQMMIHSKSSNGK
# tim23-1 inh: growth inhibitors of tim23-1 mutant yeast, primary screen, luminescence, uHTS; S. cerevisiae tim23-1 growth, BacTiter-Glo luminescence, 24 h; inhibition, % at 20 µM; hit rate 1.3% among 330,000;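 active = growth inhibition of the mutant yeast at or above 50%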;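 also: temperature-sensitive mutant grown at 25 °C; plate controls were DMSO-treated mutant yeast for no effect and medium wells lacking yeast for full effect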
# SKKanGAS inh: S. pyogenes SKKanGAS growth inhibitors in kanamycin, primary screen, streptokinase expression inhibitor project, SKKanGAS strain, BacTiter-Glo luminescence; 6 h; hit rate 1.3% among 300,000; inhibition, % at 7.5 µM;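 active = mean replicate score, as percent of positive control median, at least 50; inconclusive = mean below 50 but one replicate at or above 50; inactive = mean and every replicate below 50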;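 also: strain carries kanamycin resistance gene driven by streptokinase promoter and grows in 40 µg/ml kanamycin; loss of luminescence reflects streptokinase promoter inhibition or plain growth inhibition; 0% = median of DMSO wells and 100% = positive control at its reference dose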
# tim23-1 confirm: tim23-1 mutant yeast growth inhibitors, confirmation, luminescence, single concentration. shares compounds with tim23-1 inh. S. cerevisiae tim23-1 growth, BacTiter-Glo luminescence, 24 h. inhibition, % at 20 µM. hit rate 83% among 4,400;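 active = inhibition above about 39% in either of two replicate wells at 20 µM, limit read from the data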;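 also: temperature-sensitive tim23-1 mutant grown at 25 °C; 0% = DMSO wells with yeast and 100% = medium wells without yeast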
# * = called active by the depositor; u = inconclusive; x = not tested or not shown. Hits are enriched below; roughly 4.7% of the tested compounds scored in any of these assays.
SMILES,PfHsp90 yeast 2,TIM10 inh,tim10-1 inh,EBI2 block,tim23-1 inh,SKKanGAS inh,tim23-1 confirm
O=S1(=O)N[C@@H](Cc2ccccc2)COc2cc(Br)ccc21,10.9,2.6,26.2,-4.5,69.9*,x,42.2*
CCOc1ccc(N(C(=O)c2snc(C(N)=O)c2N)C(C(=O)NC2CCCC2)c2ccncc2)cc1 (stereo not drawn),-43.3,13.6,-3.2,7.4,10.1,-4.0,x
Cc1cc(C)nc(OC(=O)c2ccc(Cl)cc2Cl)n1,x,4.2,27.5,x,74.0*,-5.8,67.1*
CCCCn1nnnc1C1(C)CCC(=O)N1CCOc1ccccc1 (stereo not drawn),x,x,x,-9.1,x,x,x
O=C(CSc1ccccn1)N1CCNC1=O,-2.3,-3.3,10.6,-4.8,13.8,x,x
O=C1OC(c2ccc(F)cc2)=C/C1=C\c1ccc(O)cc1,0.5,14.4,33.5,14.0,21.0,12.6,x
O=C(NCc1ccccc1Cl)C1CCN(C(=O)c2ccco2)CC1,x,-5.1,25.7,x,13.5,-9.6,x
O=C(NC1CCCCC1)c1nc2c(nnn2Cc2ccccc2Cl)c(=O)[nH]1,x,1.7,22.3,8.4,-1.2,18.0,x
O=C1NC(=Nc2cccnc2)S/C1=C\c1cccc(F)c1,-11.0,14.8,1.3,-7.3,15.9,44.7,x
O=C(Nc1ccc(N2CCN(Cc3ccccc3F)CC2)cc1)c1ccc([N+](=O)[O-])o1,13.2,11.7,39.0,12.0,56.3*,4.5,41.4*
O=C(Cc1ccccc1)c1ccc(O)cc1O,3.9,x,x,4.2,x,x,x
N#C/C(=C\c1ccc(OC(F)F)cc1)C(=O)N1CCCCC1,-8.3,25.1,32.8,8.2,61.7*,-5.5,44.4*
COc1ccc2c(c1)c1nc3n(c(=O)c1n2CC(=O)Nc1ccccc1)CCCS3,-4.6,-26.3,-13.7,25.3,-10.6,7.6,x
c1ccc(N=Nc2cn[nH]c2-c2ccco2)cc1,-48.1,24.6,27.2,12.9,51.3*,0.8,47.1*
O=C(O)c1cn(-c2ccc(N3CCCC3)c(F)c2)c2c(F)c(F)c(F)cc2c1=O,105.8*,-0.3,4.6,-2.6,53.1*,13.2,15.8
CC1CC1C(=O)Nc1nc(-c2ccccc2)cs1 (stereo not drawn),7.6,36.0,25.2,9.3,53.0*,-12.8,46.9*
Cn1cccc1Cc1nnc(SCC(=O)Nc2ccc3c(c2)OCO3)n1CCc1ccccc1,-7.3,10.2,12.2,36.1,24.1,-4.8,x
Fc1ccc(-c2n[nH]c(=S)n2Cc2ccccc2)cc1,-16.3,36.4,15.9,-1.4,56.1*,-1.7,29.2
Nc1ccc(Sc2cnn(-c3ccccc3)c(=O)c2Cl)cc1,-12.1,18.7,16.6,4.2,50.4*,4.1,28.7
O=C(Nc1ncc([N+](=O)[O-])s1)c1ccc2c(c1)OCO2,53.3,34.5,34.0,4.2,57.0*,17.5,58.8*
N#Cc1ccc(CSc2nc(N)cc(N)n2)cc1,22.5,0.2,-6.7,-5.2,-4.1,-1.0,x
O=C(NCCN1C(=O)S/C(=C\c2cccc(Cl)c2Cl)C1=O)C1=COCCO1,-22.3,-106.1,24.8,-5.4,54.8*,-6.7,35.3
COc1ccc(Nc2nc3ccc(OC)cc3s2)cc1,-4.4,35.8,26.2,-1.6,60.8*,-3.1,40.0*
CC(C)(C)c1csc(NC(=O)c2cccs2)n1,29.4,35.8,-14.0,-12.2,55.6*,17.6,34.1
CC1CCN(c2ccc(NC(=O)c3ccc([N+](=O)[O-])o3)cc2)CC1,x,25.0,37.4,-3.7,55.5*,42.7,-13.4
SMILES,PfHsp90 yeast 2,TIM10 inh,tim10-1 inh,EBI2 block,tim23-1 inh,SKKanGAS inh,tim23-1 confirm
CC(C)CNCC1OCc2ccccc2CO1,-4.0,-8.8,-11.3,-3.5,-5.2,-6.4,x
Cc1ccc(/C=N/n2c(C3CCCCC3)n[nH]c2=S)cc1,17.5,16.2,25.2,18.2,57.4*,9.7,38.7
O=Cc1cn(-c2ccccc2)nc1-c1cccnc1,1.0,39.7,27.6,-2.6,62.0*,-2.9,57.3*
O=C(CN1CCCCC1)Nc1cc(Cl)ccc1Oc1ccccc1,11.6,-14.6,10.4,6.1,14.0,14.8,x
CCC(C)(c1nnnn1-c1c(C)cccc1C)N(N=O)c1ccccc1Cl (stereo not drawn),18.0,x,x,20.8,x,x,x
COc1ccc(NC(=O)Nc2nc3c(s2)CCCC3)cc1,23.3,24.4,20.1,-4.1,62.6*,-3.7,50.0*
O=C(Nc1nccs1)C1CCCN1S(=O)(=O)c1ccc(F)cc1 (stereo not drawn),13.1,-4.5,1.5,1.3,15.4,-11.8,x
CCC12CN(C(=O)c3ccc(C)cc3)CC(CC)(CN(C(=O)c3ccc(C)cc3)C1)C2=O,-13.2,25.5,27.5,-12.8,23.6,6.3,x
O=C(CN1C(=O)C2CC=CCC2C1=O)Nc1ccc(F)cc1F (stereo not drawn),-10.1,2.5,5.2,6.8,12.5,x,x
COC(=O)c1ccc(C(NC(=O)c2cccnc2)NC(=O)c2cccnc2)cc1,-6.4,-0.7,3.6,-8.4,21.9,0.8,x
CC(Oc1ccc(Cl)cc1Cl)c1ccn[nH]1 (stereo not drawn),-8.3,27.0,25.8,-3.8,24.8,10.9,x
COc1ccccc1C(=O)Nc1nnc(-c2ccc3c(c2)CCCC3)o1,-42.9,39.3,24.6,0.5,52.1*,58.4*,56.4*
OC1COCOC1C(O)C1OCOCC1O (stereo not drawn),4.7,x,x,-0.7,x,x,x
COc1ccc(C(C[N+](=O)[O-])c2c(C)cc3ccccn23)c(OC)c1 (stereo not drawn),5.6,22.5,35.1,-4.1,81.7*,7.3,74.7*
Cc1ccc(NC(=O)Nc2ccc3c(c2)C(=O)OC3)cc1Cl,-9.5,-4.5,-8.0,5.8,-14.5,-1.7,x
COc1ccc(C(=O)CSc2nnc3ccc(-c4ccccn4)nn23)cc1,-36.7,-65.1,-14.3,-5.1,-46.5,-3.5,x
CCCC(=O)NC(c1ccc(C)cc1)c1ccc2cccnc2c1O (stereo not drawn),113.3*,-24.5,-7.7,-0.4,60.7*,71.8*,57.9*
Cn1nnnc1SCC(=O)NC(=O)c1cccc([N+](=O)[O-])c1,-3.6,-5.2,14.6,-0.2,2.5,-0.4,x
O=[N+]([O-])c1ccccc1/C=N/n1c(C2CCCCC2)n[nH]c1=S,20.7,37.0,39.8,-5.4,59.3*,-7.2,48.5*
Cn1c(-c2sc3ccccc3c2Cl)n[nH]c1=S,-23.0,29.2,27.2,2.2,51.7*,5.4,43.5*
CCOc1ccccc1NC(=O)C1CC(=O)n2ncnc2N1 (stereo not drawn),-10.6,-7.1,10.9,5.3,24.5,-2.0,x
